MITF TRPM1 inh: inhibitors of MITF-driven TRPM1 promoter in melanoma cells; 330,000 compounds, 0.83% hits; SK-MEL-5 TRPM1 promoter luciferase, 24 h; inhibition, % at 12.5 µM;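 active means mean inhibition across replicates of 60% or more, whatever share of single replicates reaches that level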
Shn3 3UTR inh: inhibitors of Schnurri-3 3'UTR reporter in osteoblasts; Clone20 osteoblast Shn3 3'UTR firefly luciferase, 24 h; inhibition, % at 12.5 µM; 360,000 compounds, 0.52% hits;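 active means mean inhibition of at least 75% with every replicate also reaching 75%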;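 further: 0% = median of neutral control wells and 100% = pilot-screen positive control compound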
KKLEB tox: counter-screen for CF NF-kB inhibitors: cytotoxicity. activity change (cytotoxicity), % at 5 µM. KKLEB CF airway cells viability, ATPlite luminescence, overnight; active compounds read low; cells stimulated with P. aeruginosa culture filtrate. 360,000 compounds, 0.36% hits. AID 602141;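 active means corrected activity change at or below -50% at 5 µM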
CF NFkB inh: cystic fibrosis NF-kB activation inhibition. KKLEB NF-kB-GFP reporter, PAF-induced, GFP fluorescence overnight. inhibition, % at 5 µM. 360,000 compounds, 0.86% hits;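 active means at least 50% inhibition at 5 µM, scaled per plate between neutral and stimulator controls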;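 further: PAF is a Pseudomonas aeruginosa culture filtrate used as stimulus; plate controls were PAF-stimulated DMSO wells for no effect and unstimulated DMSO wells for full effect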
HIF-2a inh: blocks HIF-2a reporter activity; 786-0 RCC cells HIF-2a reporter, luciferase luminescence, overnight; inhibition, % at 18.8 µM; 360,000 compounds, 0.72% hits;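 active means inhibition of the luminescence signal of 40% or more relative to plate controls, in a single-dose primary screen at 18.75 µM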
Peg3 prom inh-1: inhibitors of Peg3 promoter; HeLa PEG-Prom luciferase reporter, luminescence, overnight; inhibition, % at 20 µM; 360,000 compounds, 1.7% hits; AID 588405;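 active means inhibition of at least 50% at 20 µM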
Peg3 prom inh-2: confirmation of Peg3 promoter inhibitors; AID 602417; 1,300 compounds, 84% hits; inhibition, % at 20 µM; shares compounds with Peg3 prom inh-1; HeLa PEG-Prom luciferase reporter, luminescence, overnight;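 active means at 20 µM dose, 40% or more inhibition averaged across four replicates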
The depositor's hits bear a star; u = inconclusive; x = no result given. Sampled rows, rich in hits. Any-hit rate of the full collection: about 2.8%.

SMILES | MITF TRPM1 inh | Shn3 3UTR inh | KKLEB tox | CF NFkB inh | HIF-2a inh | Peg3 prom inh-1 | Peg3 prom inh-2
CCCCCN(C(=O)CCC(=O)OCc1cccc(C(F)(F)F)c1)c1c(N)n(CCCC)c(=O)[nH]c1=O | 0.3 | 11.6 | -13.7 | 2.9 | 9.7 | 28.0 | x
CN(CCc1ccccc1)C(=O)c1ccc(NC(=O)Cc2ccc(NC(=O)C3CCCN(C(=O)CCc4ccccc4)C3)cc2)cc1 (stereo not given) | 52.9 | 66.2 | 15.1 | -7.6 | -10.1 | -9.7 | x
COc1cccc(Nc2nc(C(N)CC(C)C)cs2)n1 (stereo not given) | x | 15.0 | -8.2 | -17.4 | -1.3 | 11.6 | x
COc1cccc(C(c2nnnn2CCc2ccccc2)N2CCN(c3ccccc3)CC2)c1OC (stereo not given) | 1.3 | 24.7 | 2.8 | 26.2 | 8.0 | 51.2* | 33.7
CON(C)S(=O)(=O)c1cccc(C(=O)N(CC(=O)Nc2ccccc2C(F)(F)F)Cc2ccco2)c1 | 2.6 | -4.3 | -13.4 | 14.3 | 2.8 | 5.9 | x
Cc1ccc(NC(=O)Nc2ccnc(-c3cccnc3)n2)cc1 | 9.7 | -11.7 | 7.0 | -13.7 | -125.9 | 87.8* | 67.1*
CC1CCCC(NC(=O)CN2C(=O)c3cccnc3Oc3ccc(Cl)cc32)C1C (stereo not given) | -0.9 | -3.4 | 4.2 | -27.8 | 10.8 | 31.4 | x
COc1ccc(CNC(=O)/C=C/c2ccc(S(=O)(=O)NCc3ccco3)cc2)cc1OC | 5.6 | -7.1 | -5.7 | 3.1 | 10.4 | 25.4 | x
COc1cc(C2CC(=O)c3c(ccc4ccccc34)N2)ccc1O (stereo not given) | 6.7 | -28.2 | 6.9 | -27.6 | -8.3 | -1.0 | x
COc1ccc(-n2cccc2/C=C/[N+](=O)[O-])cc1 | 42.6 | 31.5 | 16.8 | -12.8 | 35.3 | 0.7 | x
CC[C@]12c3[nH]c4cc(CCC(=O)N(C)C)ccc4c3CCN1C(=O)[C@@H](CC(=O)NC(C)(C)C)C[C@@H]2C(=O)N1CCN(C(=O)C2CC2)CC1 | -16.8 | -20.7 | -2.8 | 10.8 | 6.9 | -0.8 | x
COc1ccc2[nH]c(C)cc(=O)c2c1 | 8.1 | -6.2 | -3.0 | 4.2 | 3.7 | 16.8 | x
NC(=O)C1CCN(C(=O)c2ccc(Cl)c(S(=O)(=O)N3CCc4ccccc43)c2)CC1 | x | 11.6 | 7.6 | -0.5 | 10.2 | 5.3 | x
Cc1cccnc1NC(=O)c1ccc([N+](=O)[O-])o1 | 17.3 | 8.2 | -4.2 | 10.6 | 1.1 | -10.0 | x
CN(C)c1ccc(/C=C(\C#N)c2ccccn2)cc1 | 68.3* | 45.4 | -90.8* | -5.5 | 30.5 | 78.2* | 49.3*
C/C(=N\NC(=O)c1cc(C2CC2)nc2ccccc12)c1ccc(O)cc1O | 58.3 | 68.9 | -7.7 | -19.9 | 7.6 | 55.7* | 65.0*
COc1cccc(N(CC(=O)NC2CCCC2)C(=O)CCC(=O)Nc2cc(C)on2)c1 | -5.5 | -0.5 | 1.0 | -10.7 | 9.7 | 5.0 | x
Cn1c(=O)c(C(=O)CCl)c(N)n(Cc2ccccc2)c1=O | 29.7 | -31.3 | 0.6 | 25.7 | 16.2 | 68.8* | 51.4*
COc1cc(CCC(=O)Nc2cc(S(=O)(=O)N3CCOCC3)ccc2OC(C)C)cc(OC)c1OC | x | -4.8 | 6.5 | -23.6 | 14.0 | 7.9 | x
CC(=O)c1cccc(OCC(O)CNCCc2ccc(Cl)cc2)c1 (stereo not given) | -9.9 | -0.4 | -3.4 | -17.5 | 11.9 | -9.8 | x
Fc1ccc([C@@H]2CCNC[C@H]2COc2ccc3c(c2)OCO3)cc1 | u | 7.6 | -11.2 | 7.8 | -12.9 | 66.0* | 62.3*
COc1ccc(CNCCC(c2ccccc2)c2ccc(OC(C)C)cc2)cc1OC (stereo not given) | 74.0* | 61.3 | 20.8 | -13.2 | 20.2 | 100.8* | 96.7*
C[C@H](CO)N1C[C@H](C)[C@@H](CN(C)S(C)(=O)=O)Oc2ccc(N(C)C)cc2C1=O | 7.8 | 13.6 | -5.1 | -12.7 | 14.1 | 3.3 | x
O=C(NCCc1ccccc1C(F)(F)F)C1CCC(=O)N(CCCN2CCCC2=O)C1 (stereo not given) | -0.3 | -2.4 | -12.0 | 12.9 | -15.5 | -16.8 | x
Cc1ccc(CC2(OCCN(C)C)CCC(C(C)(C)C)CC2)cc1 (stereo not given) | 57.1 | 1.0 | -0.9 | 20.7 | -3.8 | 95.4* | 100.8*
Cc1ccc(S(=O)(=O)N2CCCCC2)cc1C(=O)N(C)CC(=O)Nc1ccc(Cl)c(C(F)(F)F)c1 | 19.6 | 60.2 | -23.0 | 4.5 | 20.7 | 53.2* | 56.1*
